PubChem BioAssay (NCI)
Compounds without any hit were thinned out: in the full panel of roughly 79,000, 15% have a hit. Activity calls are given as the source filed them. Cut-off read from the data, not from the text of the source: active = growth inhibition above about 70%; inactive = the rest.

Legend:
[1] = NCI Yeast Anticancer Drug Screen. Data for the mlh1 strain (AID 171);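 note: 0% = growth of vehicle-treated control cultures of the same strain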; conditions: S. cerevisiae mlh1 strain growth inhibition, hits give high values
How it was run: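 Test agents were incubated with yeast bearing a defined DNA damage repair or cell cycle control alteration; values are growth inhibition normalised to vehicle-treated cultures.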

[2] = NCI Yeast Anticancer Drug Screen. Data for the sgs1 strain (AID 173);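 note: 0% = growth of vehicle-only control cultures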; conditions: S. cerevisiae sgs1 mutant, hits give high values
How it was run: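 Strain with an altered DNA repair or cell cycle pathway exposed to compound. Growth then measured. Value = inhibition versus vehicle control.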

[3] = NCI Yeast Anticancer Drug Screen. Data for the mlh1 rad18 strain (AID 175); conditions: S. cerevisiae mlh1 rad18 strain growth inhibition, hits give high values
How it was run: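 A repair-deficient yeast strain is exposed to test compound, and growth is scored relative to vehicle-treated controls.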

[4] = NCI Yeast Anticancer Drug Screen. Data for the rad18 strain (AID 177); conditions: S. cerevisiae rad18 mutant growth inhibition, hits give high values
How it was run: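 DNA-repair-defective yeast; compound treatment; growth inhibition scored against vehicle.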

[5] = NCI Yeast Anticancer Drug Screen. Data for the wt1 strain (AID 149);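 note: 0% = growth of vehicle-treated wt1 cultures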; conditions: S. cerevisiae wt1 strain (SPY 50644) growth inhibition, hits give high values
How it was run: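 The wt1 strain was treated with compounds, and growth was compared with vehicle-treated cultures to give inhibition.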

[6] = NCI Yeast Anticancer Drug Screen. Data for the rad50EPP+ strain (AID 151);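 note: 0% = growth of vehicle-treated control cultures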; conditions: S. cerevisiae rad50 mutant strain, hits give high values
How it was run: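 Measured: growth inhibition of rad50EPP+ yeast. Reference: vehicle-treated controls. Screen uses strains with defined genetic alterations in DNA damage repair or cell cycle control.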

[7] = NCI Yeast Anticancer Drug Screen. Data for the mgt1 strain (AID 153); conditions: S. cerevisiae mgt1 mutant growth inhibition, hits give high values
How it was run: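 Compounds were applied to mgt1 mutant yeast, and growth was then compared against vehicle-treated control cultures to give percent inhibition.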

[8] = NCI Yeast Anticancer Drug Screen. Data for the rad50 strain (AID 155);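 note: 0% = growth of vehicle-only cultures of the same strain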; conditions: S. cerevisiae rad50 strain growth inhibition, hits give high values
How it was run: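 Cells are treated with compound, grown, and their growth is then scored against vehicle-only cultures of the same repair-deficient yeast strain.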

[9] = NCI Yeast Anticancer Drug Screen. Data for the mec2-1 strain (AID 157); conditions: S. cerevisiae mec2-1 strain, hits give high values
How it was run: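 Compounds were applied to mec2-1 yeast cells. Their growth was then compared with that of vehicle-treated cultures to give growth inhibition.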

[10] = NCI Yeast Anticancer Drug Screen. Data for the rad14 strain (AID 159);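 note: 0% = growth of vehicle-treated control cultures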; conditions: S. cerevisiae rad14 strain growth inhibition, hits give high values
How it was run: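 Readout: yeast growth inhibition, referenced to vehicle-only cultures. Strain bears a defined alteration in DNA damage repair.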

[11] = NCI Yeast Anticancer Drug Screen. Data for the sgs1 mgt1 strain (AID 161);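 note: 0% = growth of cultures given vehicle only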; conditions: S. cerevisiae sgs1 mgt1 strain, hits give high values
How it was run: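 Yeast cells carrying a defined DNA-repair defect were exposed to test compounds. Growth inhibition was measured relative to vehicle-treated controls.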

[12] = NCI Yeast Anticancer Drug Screen. Data for the CLN2oe strain (AID 163);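 note: 0% = growth of vehicle-only control cultures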; conditions: S. cerevisiae CLN2oe strain, hits give high values
How it was run: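 Cells of an engineered yeast line with disturbed cell-cycle regulation are treated with compound. Inhibition of growth is then calculated relative to the vehicle-treated reference.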

[13] = NCI Yeast Anticancer Drug Screen. Data for the cln2 rad14 strain (AID 165);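 note: 0% = growth equal to vehicle treated cultures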; conditions: S. cerevisiae cln2 rad14 strain, hits give high values
How it was run: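 Strain: cln2 rad14 yeast, altered in cell cycle control and DNA damage repair. Read-out: growth inhibition vs vehicle.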

[14] = NCI Yeast Anticancer Drug Screen. Data for the bub3 strain (AID 167); conditions: S. cerevisiae bub3 mutant strain, hits give high values
How it was run: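 Part of a panel of yeast mutants defective in DNA damage repair or cell cycle regulation. Each strain is grown with compound, and inhibition is calculated relative to solvent-treated cultures.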

[15] = NCI Yeast Anticancer Drug Screen. Data for the wt2 strain (AID 169);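 note: 0% = growth of vehicle-treated yeast cultures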; conditions: S. cerevisiae wt2 strain growth inhibition, hits give high values
How it was run: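 Growth of compound-treated yeast is measured and expressed as inhibition relative to vehicle-only controls.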

[16] = at 5.0 µM (retest, dose inferred, filed as 0.5)
[17] = at 50.0 µM (retest, dose inferred, filed as 5.0)

Measured: growth inhibition

CCCCCCCCCCCCOC1C(COCCN2CCCC2)OC2OC(C)(C)OC21 (centres undefined)
inactive: [1]; at 1.2 µM 25% | [1]; at 3.7 µM 27% | [2]; at 1.2 µM 22% | [2]; at 3.7 µM 21% | [3]; [16] 16% | [4]; at 1.2 µM 37% | [4]; at 3.7 µM 27%
active: [1]; at 11.0 µM 94% | [1]; at 33.0 µM 98% | [1]; at 100.0 µM 98% | [2]; at 11.0 µM 97% | [2]; at 33.0 µM 98% | [2]; at 100.0 µM 98% | [3]; [17] 99% | [3]; at 50.0 µM 90% | [4]; at 11.0 µM 97% | [4]; at 33.0 µM 98% | [4]; at 100.0 µM 97%

O=c1c(Br)cc2c(-c3ccccc3)c3cc(Br)c(O)c(Br)c3oc-2c1Br
inactive: [5]; at 1.2 µM -1% | [5]; at 3.7 µM 11% | [5]; at 11.0 µM 9% | [5]; at 33.0 µM 0% | [5]; at 100.0 µM -4% | [6]; at 1.2 µM 1% | [6]; at 3.7 µM 23% | [6]; at 11.0 µM 38% | [6]; at 33.0 µM 57% | [6]; at 100.0 µM 39% | [7]; at 1.2 µM 0% | [7]; at 3.7 µM -2% | [7]; at 11.0 µM 9% | [7]; at 33.0 µM 28% | [7]; at 100.0 µM 23% | [8]; at 1.2 µM -54% | [8]; at 3.7 µM 24% | [8]; [16] 22% | [8]; [17] 13% | [9]; at 1.2 µM 1% | [9]; at 3.7 µM 4% | [9]; [16] 54% | [9]; at 11.0 µM -1% | [9]; at 33.0 µM -3% | [9]; [17] 28% | [9]; at 100.0 µM -1% | [10]; at 1.2 µM 2% | [10]; at 3.7 µM 17% | [10]; at 11.0 µM 31% | [10]; at 33.0 µM 22% | [10]; at 100.0 µM -4% | [11]; [16] 16% | [11]; [17] 7% | [11]; at 50.0 µM 61.3% | [12]; at 1.2 µM 3% | [12]; at 3.7 µM 5% | [12]; at 11.0 µM 9% | [12]; at 33.0 µM 23% | [12]; at 100.0 µM 15% | [13]; [16] 28% | [13]; [17] 12% | [13]; at 50.0 µM 55% | [14]; at 1.2 µM -4% | [14]; at 3.7 µM 4% | [14]; [16] 6% | [14]; [17] -6% | [14]; at 50.0 µM 54.2% | [15]; at 1.2 µM 10% | [15]; at 3.7 µM 17% | [15]; at 11.0 µM 21% | [15]; at 33.0 µM 18% | [15]; at 100.0 µM 6% | [1]; at 1.2 µM 0% | [1]; at 3.7 µM -29% | [1]; at 11.0 µM 12% | [1]; at 33.0 µM 18% | [1]; at 100.0 µM 25% | [2]; at 1.2 µM 0% | [2]; at 3.7 µM 8% | [2]; at 11.0 µM 26% | [2]; at 33.0 µM 22% | [2]; at 100.0 µM 13% | [3]; [16] 67% | [3]; [17] 58% | [4]; at 1.2 µM -8% | [4]; at 3.7 µM 9% | [4]; at 11.0 µM 1% | [4]; at 33.0 µM -2% | [4]; at 100.0 µM -10%
active: [8]; at 11.0 µM 89% | [8]; at 33.0 µM 87% | [8]; at 50.0 µM 80.8% | [8]; at 100.0 µM 80% | [9]; at 50.0 µM 78.4% | [14]; at 11.0 µM 76% | [14]; at 33.0 µM 92% | [14]; at 100.0 µM 79% | [3]; at 50.0 µM 83.4%

CCN(CC)c1cccc(Nc2nc3ccccc3s2)c1
inactive: [5]; at 1.2 µM 8% | [5]; at 3.7 µM 10% | [5]; at 11.0 µM 6% | [5]; at 33.0 µM 7% | [5]; at 100.0 µM 5% | [6]; at 1.2 µM -9% | [6]; at 3.7 µM 0% | [6]; at 11.0 µM -2% | [6]; at 33.0 µM 1% | [6]; at 100.0 µM 19% | [7]; at 1.2 µM 6% | [7]; at 3.7 µM 6% | [7]; at 11.0 µM 5% | [7]; at 33.0 µM 7% | [7]; at 100.0 µM 7% | [8]; at 1.2 µM 8% | [8]; at 3.7 µM 9% | [8]; [16] -4% | [8]; at 11.0 µM 5% | [8]; at 33.0 µM 7% | [8]; [17] 2% | [8]; at 50.0 µM 1.6% | [8]; at 100.0 µM 7% | [9]; at 1.2 µM 13% | [9]; at 3.7 µM 14% | [9]; [16] -5% | [9]; at 11.0 µM 15% | [9]; at 33.0 µM 16% | [9]; [17] 1% | [9]; at 50.0 µM 7.7% | [9]; at 100.0 µM 8% | [10]; at 1.2 µM 7% | [10]; at 3.7 µM 7% | [10]; at 11.0 µM 7% | [10]; at 33.0 µM 7% | [10]; at 100.0 µM 7% | [11]; [16] 3% | [11]; [17] 21% | [11]; at 50.0 µM 17.4% | [12]; at 1.2 µM -3% | [12]; at 3.7 µM 1% | [12]; at 11.0 µM -1% | [12]; at 33.0 µM -4% | [12]; at 100.0 µM -10% | [13]; [16] -9% | [13]; [17] -1% | [13]; at 50.0 µM -7.1% | [14]; at 1.2 µM 0% | [14]; at 3.7 µM -1% | [14]; [16] 32% | [14]; at 11.0 µM 5% | [14]; at 33.0 µM 14% | [14]; at 100.0 µM 30% | [15]; at 1.2 µM -1% | [15]; at 3.7 µM -1% | [15]; at 11.0 µM -1% | [15]; at 33.0 µM -2% | [15]; at 100.0 µM -3% | [1]; at 1.2 µM 10% | [1]; at 3.7 µM 9% | [1]; at 11.0 µM 10% | [1]; at 33.0 µM 9% | [1]; at 100.0 µM 8% | [2]; at 1.2 µM 8% | [2]; at 3.7 µM 7% | [2]; at 11.0 µM 7% | [2]; at 33.0 µM 7% | [2]; at 100.0 µM 5% | [3]; [16] 4% | [3]; [17] 20% | [3]; at 50.0 µM 25.1% | [4]; at 1.2 µM 7% | [4]; at 3.7 µM 7% | [4]; at 11.0 µM 6% | [4]; at 33.0 µM 3% | [4]; at 100.0 µM 1%
active: [14]; [17] 83% | [14]; at 50.0 µM 89.8%
